Assay outcomes as filed in PubChem.
TEAD-YAP inh – TEAD-YAP interaction inhibition; HEK-TIYL cells, TEAD-Gal4/YAP UAS-luciferase luminescence; inhibition, % at 9.12 µM; 1.4% of 640,000 active; in the data active means inhibition above about 32%;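 further: 0% = median of test compound wells and 100% = reference inhibitor wells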
FBW7 act – human FBW7 E3 ligase activation, primary screen; 0.13% of 650,000 active; AlphaScreen FBW7–phospho-cyclin E peptide binding, activator screen; AID 1259310; normalized activity (activation), % at 26.1 µM; Q969H0; in the data active means normalized activity above about 1.9%;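 further: purified mutant Fbw7 with reduced substrate affinity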
Target sequence (Q969H0 whole entry, looked up): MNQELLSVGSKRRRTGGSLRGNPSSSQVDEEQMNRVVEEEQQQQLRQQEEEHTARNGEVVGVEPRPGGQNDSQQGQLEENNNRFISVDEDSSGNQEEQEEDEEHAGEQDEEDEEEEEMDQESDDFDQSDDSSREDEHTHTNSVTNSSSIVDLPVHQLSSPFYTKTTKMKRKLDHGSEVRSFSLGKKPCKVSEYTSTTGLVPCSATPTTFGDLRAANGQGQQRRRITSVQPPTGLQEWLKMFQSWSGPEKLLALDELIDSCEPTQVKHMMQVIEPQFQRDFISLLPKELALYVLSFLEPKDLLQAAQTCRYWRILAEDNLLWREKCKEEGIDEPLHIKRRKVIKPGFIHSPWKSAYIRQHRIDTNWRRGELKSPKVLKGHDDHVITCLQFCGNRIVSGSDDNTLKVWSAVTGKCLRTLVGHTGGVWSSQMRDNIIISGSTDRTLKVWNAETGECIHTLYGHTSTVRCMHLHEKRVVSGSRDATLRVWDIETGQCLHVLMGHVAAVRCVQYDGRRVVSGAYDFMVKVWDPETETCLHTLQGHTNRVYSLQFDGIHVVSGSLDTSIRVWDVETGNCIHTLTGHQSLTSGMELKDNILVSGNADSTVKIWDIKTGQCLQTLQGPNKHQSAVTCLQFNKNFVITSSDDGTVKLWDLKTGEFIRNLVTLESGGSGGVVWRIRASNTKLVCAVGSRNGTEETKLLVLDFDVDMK
GPR151 ag – activates the human receptor GPR151; PathHunter beta-arrestin GPR151 cells, luminescence; activation, % at 11.2 µM; Q8TDV0; 1% of 650,000 active; AID 1508602; in the data active means activation above about 4.9%;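 further: 0% = median of compound wells and 100% = cells with positive control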
MITF primary – blocks human microphthalmia-associated transcription factor; O75030; AlphaScreen MITF homodimerization, bead proximity signal; inhibition, % at 2.6 µM; 0.91% of 650,000 active; AID 1259374; in the data active means inhibition above about 50%;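 further: 0% = vehicle wells with protein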
GPR151 confirm – human GPR151 activation, confirmation screen; shares compounds with GPR151 ag; GPR151 PathHunter beta-arrestin cells, luminescence, 90 min; % of EA-reagent control over plate median; activation, % at 11.2 µM; 6,700 tested, under 10 active;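 active means mean percent activation across replicates above the confirmation screen cutoff of 4.91%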
GPR119 ag – activates human GPR119 in a GPR151 counter-screen | shares compounds with GPR151 ag | 0.3% of 6,700 active | GPR119 PathHunter beta-arrestin cells, luminescence, 90 min; 0 = compound-well median, 100 = enzyme-acceptor control | AID 1508611 | activation, % at 11.2 µM;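 active means mean percent activation in the counterscreen above 29.09%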;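 further: counterscreen on off-target GPR119 to flag nonselective hits from the GPR151 activator screen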
Starred values were filed as active, the others as inactive; x = no result shown. Most compounds without a hit are left out; they make up all but 3.5% or so of the library.

SMILES | TEAD-YAP inh | FBW7 act | GPR151 ag | MITF primary | GPR151 confirm | GPR119 ag
COc1ccc2cc(C(=O)Nc3cccc(C)c3)c(=N)oc2c1 | -42.0 | 0.8 | 0.2 | 12.9 | x | x
CN(Cc1ccccc1)Cc1cc(-c2ncccn2)ccc1O | 0.8 | -0.1 | 1.0 | -4.0 | x | x
COc1cc2nc(N3CCc4ccccc4C3)nc(NCc3nc4ccccc4[nH]3)c2cc1OC | -8.7 | 0.0 | -1.5 | -17.0 | x | x
CN(C)CC(O)COC(c1ccccc1)c1ccccc1 (stereo not drawn) | 7.0 | 0.1 | 7.7* | -3.5 | -0.2 | -3.6
CCOC(=O)c1sc(/N=C/N(C)C)c(C(=O)OCC)c1C | -8.8 | -0.1 | 11.3* | 1.1 | 0.7 | 5.1
COc1cccc(/C=N\N=c2\sc3ccccc3n2C)c1OC | -46.6 | -0.1 | 0.1 | 18.6 | x | x
N#C/C(=C\c1cc(Cl)cc(Cl)c1OCc1ccc(Cl)cc1Cl)c1nn(CCO)c(N)c1C#N | 4.6 | -0.1 | -0.9 | 1.3 | x | x
CCOCCCNC(=O)C(NC(=O)c1ccc(=O)[nH]c1)c1ccccc1 (stereo not drawn) | -5.6 | -0.1 | 5.0* | 3.1 | 0.6 | 16.2
CCn1nc(C(=O)O)c2ccccc2c1=O | 2.7 | 0.2 | -0.1 | 9.8 | x | x
COC(=O)c1ccc(Nc2nc(C)c([N+](=O)[O-])c(Nc3ccc(C(=O)OC)cc3)n2)cc1 | 2.7 | -0.1 | 12.9* | 9.0 | -0.1 | 5.2
O=C(CN(c1ccc(Br)cc1)S(=O)(=O)c1ccccc1)NC1CC1 | 1.4 | 0.1 | 0.1 | 15.4 | x | x
COc1ccccc1C(=O)NC(=S)Nc1ccc(NC(C)=O)cc1 | -54.1 | -0.1 | -0.1 | 1.7 | x | x
CC(=O)c1ccc(NC(=O)c2ccc(S(=O)(=O)N3CCCC3)cc2)cc1 | 1.3 | 0.3 | 5.0* | 11.3 | -0.5 | -13.0
Cc1cc(C)c(S(=O)(=O)Nc2ccc(Br)cc2)cc1S(=O)(=O)Nc1ccc(Br)cc1 | 13.3 | 0.0 | 0.1 | 18.0 | x | x
Cc1ccc(NC(=O)Cn2cnc3sc(C(=O)Nc4ccccc4)c(C)c3c2=O)cc1 | 11.2 | 0.6 | 8.9* | 6.0 | 0.4 | 2.0
O=C(C1CCC1)N1CCc2cc(S(=O)(=O)N3CCCc4ccccc43)ccc21 | -11.5 | 0.1 | 6.5* | 0.7 | 1.2 | 0.4
O=C(NCCc1ccc(O)cc1)c1cnc(-c2ccc(N3CCOCC3)nc2)s1 | -0.1 | 0.2 | 5.1* | -1.6 | -1.1 | -3.6
COC(=O)/C=C1\S/C(=N\N=C\c2ccc3c(c2)OCO3)NC1=O | -2.5 | -0.2 | -1.0 | -1.1 | x | x
Cc1ccc(C)n1-c1ccccc1C(=O)O | 0.2 | -2.2 | 0.3 | 0.8 | x | x
O=C(Nc1ccc(-c2nc3ccccc3[nH]2)cc1)c1ccccc1[N+](=O)[O-] | -71.3 | 0.0 | -1.8 | 6.3 | x | x
Cc1ccc(-c2c(Nc3ccc(Cl)cc3)c(=O)c2=O)cc1 | -2.6 | 0.0 | 5.0* | 3.4 | 1.9 | 7.8
O=C(NCc1cccnc1)/C(=C/c1ccc(-c2cccc([N+](=O)[O-])c2)o1)S(=O)(=O)c1ccccc1 | 13.7 | -0.2 | -0.6 | 7.4 | x | x
Fc1ccccc1Nc1nc(NCc2ccco2)c2ccccc2n1 | -13.4 | -0.2 | 1.5 | -0.9 | x | x
COC(=O)c1c(NC(=O)c2ccc3c(c2)OCO3)sc(C(=O)N2CCCCC2)c1C | 0.3 | -0.1 | 7.5* | 2.9 | 1.0 | 8.0
Cc1ccc(NC(=O)COc2ccc(C(C)C)cc2)cc1 | 8.9 | -0.2 | 6.4* | 8.9 | -0.5 | -6.8
SMILES | TEAD-YAP inh | FBW7 act | GPR151 ag | MITF primary | GPR151 confirm | GPR119 ag
CN1CCCN(Cc2ccc(F)cc2)CC1 | -3.4 | -0.2 | 6.0* | 48.7 | -0.1 | 16.8
CC1(C)Cc2ccccc2C2=C(C(=O)N3CCCCCC3)C(=O)C(=O)N21 | 8.1 | -0.2 | 0.8 | 11.7 | x | x
COCCNC(=O)Cc1ccc(F)cc1 | -5.5 | -0.2 | 5.4* | 0.1 | -0.2 | -4.7
CCN(CC)S(=O)(=O)c1ccc(C(=O)Nc2nc(-c3ccc(C)cc3C)cs2)cc1 | 6.8 | 0.2 | -2.0 | -1.9 | x | x
O=C(c1ccco1)N1CCN(Cc2ccc(Br)cc2)CC1 | -1.6 | -0.1 | 2.3 | -2.4 | x | x
CC(=O)Nc1ccc(Nc2ccnc(N3CCc4ccccc4C3)n2)cc1 | 27.6 | 0.0 | 5.1* | 7.5 | 1.9 | 28.4
CC1CN(c2cc(N3CCOCC3)c(F)cc2[N+](=O)[O-])CCN1C(=O)c1cccs1 (stereo not drawn) | -18.8 | -0.2 | 7.6* | 0.4 | -0.1 | -0.2
CCOc1ccc(C2C(C(=O)OC3CCCCC3)=C(C)NC3=C2C(=O)CCC3)cc1OC (stereo not drawn) | 3.8 | 0.0 | 1.3 | -7.4 | x | x
Oc1[nH]c(=S)sc1/C=C1\C=Nc2ccc(Br)cc21 | -5.5 | 0.1 | 6.0* | -9.2 | 0.0 | 5.8
COc1ccccc1C(=O)Nc1ccc2oc(-c3ccc(C(C)(C)C)cc3)nc2c1 | 5.3 | 0.0 | 6.2* | 9.5 | 0.9 | -2.2
O=[N+]([O-])c1ccccc1-c1cnn(-c2ccc(F)cc2F)c1 | -37.1 | 0.7 | 5.9* | 14.6 | -1.7 | -18.8
CC(=NC1CC(C)(C)NC(C)(C)C1)c1c(C)[nH]n(-c2ccc([N+](=O)[O-])cc2)c1=O | 8.9 | -0.1 | 6.3* | 0.5 | -0.7 | -7.3
CCn1c(SCC(=O)N2CCCc3ccccc32)nnc1C(C)C | -1.2 | 0.1 | 1.3 | 7.8 | x | x
CCOC(=O)c1[nH]c(C)c(C(=O)Nc2ccc(Br)cc2F)c1C | -6.0 | 0.1 | -0.6 | -1.0 | x | x
CC(=O)N1CCc2cc(C(=O)CN3CC(C)CC(C)C3)ccc21 (stereo not drawn) | -0.8 | 0.3 | 6.2* | 12.1 | -0.8 | -14.3
CCc1nccn1S(=O)(=O)c1cc(Br)c(C)cc1OC | 3.8 | 0.0 | 2.0 | 2.6 | x | x
O=C(Nc1ccncc1)c1nn2c(C(F)(F)F)cc(-c3cccs3)nc2c1Br | -0.2 | 0.1 | -0.2 | -1.9 | x | x
Cc1nc2c(C(=O)NC3CCCCC3)cnn2c(C)c1Cc1ccc(F)cc1 | -10.2 | -0.2 | 5.0* | -1.5 | -0.5 | -9.1
CN1C(=O)c2ccccc2C(C(=O)O)C1c1cccc(Oc2ccccc2)c1 (stereo not drawn) | -3.6 | 0.2 | 0.9 | 16.6 | x | x
O=C1C(Cl)=C(NCCO)C(=O)N1c1ccc(Cl)cc1 | 14.1 | 0.5 | 5.1* | 25.2 | 0.0 | 4.4
CC1=CC(C)(C)N(C(=O)CN2C(=O)CCC2=O)c2cc(C)ccc21 | 3.3 | -0.2 | 11.8* | 5.4 | -0.6 | -11.9
Cc1ccc(C(=O)OC2CC(C)CCC2C(C)C)cc1[N+](=O)[O-] (stereo not drawn) | 7.8 | 0.0 | 0.4 | 13.5 | x | x
CC1CCN(c2nc3c(c(=O)[nH]2)CCN(Cc2cccc4nccnc24)C3)CC1 | 5.1 | -0.2 | 7.4* | -6.3 | 1.0 | 5.7
CCOc1ccccc1-n1c(SCc2ccccn2)nc2n[nH]c(C)c2c1=N | -37.5 | -0.1 | 0.0 | -8.6 | x | x
